The values that follow come from the antibiotic and cytotoxicity screens of Wong et al. (2023).

The structures appear in SMILES notation. Among all 39,000 compounds or so, about 3,300 (8.5%) were called active. This is one part of a sample in which actives are shown more often than they occur.

This experiment relates to HepG2. The experiment is described as follows: cytotoxicity call (relative viability < 0.9). The conditions noted are these: 10 µM.
Consider `CCCC(=O)Nc1ccc2c(c1)C(=O)N(C)C[C@@H](OC)[C@@H](C)CN(Cc1ccc(-c3ccccn3)cc1)[C@H](C)CO2`, for which the cytotoxicity call was “inactive”.
Regarding `C[C@H](CO)N1C[C@H](C)[C@H](CN(C)Cc2ccc(C(F)(F)F)cc2)Oc2ccc(NC(=O)Nc3cccc4ccccc34)cc2C1=O`, the cytotoxicity call is “active”.
The value for `C[C@H]1CN([C@@H](C)CO)C(=O)Cc2cc(NC(=O)CCC(F)(F)F)ccc2O[C@H]1CN(C)Cc1ccc(C(F)(F)F)cc1` was “inactive”; that for `C[C@@H]1CN([C@@H](C)CO)C(=O)c2cc(NC(=O)CCCN(C)C)ccc2O[C@@H]1CN(C)S(=O)(=O)c1ccccc1` was “inactive”.
With `C[C@@H]1CN([C@H](C)CO)C(=O)c2cc(NC(=O)Nc3ccccc3)ccc2O[C@H]1CN(C)S(=O)(=O)c1cn(C)cn1` the entry was “active”.
The value for `COc1ccc(cc1)S(=O)(=O)N1C[C@]2(C1)CN([C@H](CO)c1c2c2ccc(cc2n1C)OC)C(=O)CN(C)C` was “active”; that for `CO[C@H]1CN(C)C(=O)c2ccc(NC(=O)CC(F)(F)F)cc2OC[C@H](C)N(S(=O)(=O)c2cn(C)cn2)C[C@H]1C` was “inactive”.
Turning to `CC(C)NC(=O)Nc1ccc2c(c1)C(=O)N([C@H](C)CO)C[C@H](C)[C@@H](CN(C)Cc1ccccc1)OCCCC[C@H](C)O2`, the cytotoxicity call is “inactive”.
`Cc1cccc2ccccc12`: the cytotoxicity call is “inactive”.
The value for `C[C@H]1CN([C@@H](C)CO)C(=O)Cc2cc(NS(=O)(=O)c3ccc(F)cc3)ccc2O[C@H]1CN(C)S(=O)(=O)c1cccs1` was “inactive”; that for `C[C@H]1CN([C@@H](C)CO)C(=O)c2cccc(NC(=O)C3CCCCC3)c2O[C@@H]1CN(C)Cc1ccc(Oc2ccccc2)cc1` was “inactive”.
The value for `O=C(C[C@H]1C[C@@H]2c3cc(NC(=O)Cc4ccncc4)ccc3O[C@@H]2[C@H](CO)O1)NCCN1CCCCC1` was “inactive”.
The value for `CN1C(=O)c2cc(NS(=O)(=O)c3cccc(F)c3)ccc2OC[C@H]2O[C@@H](CC(=O)NCCN3CCCCC3)CC[C@H]21` was “inactive”.
As for `C[C@@H]1CN([C@H](C)CO)C(=O)c2cccc(NC(=O)c3nc4ccccc4s3)c2O[C@@H]1CN(C)C(=O)Nc1cccc2ccccc12`, the cytotoxicity call was “inactive”.
Regarding `Cn1cnc(S(=O)(=O)N[C@@H]2CC[C@@H](CC(=O)Nc3ccccc3)O[C@H]2CO)c1`, the cytotoxicity call was “inactive”.
On to `C[C@@H]1CN([C@H](C)CO)C(=O)c2cc(NC(=O)Cc3cn(C)c4ccccc34)ccc2O[C@H]1CN(C)Cc1ccc(Oc2ccccc2)cc1`, for which the cytotoxicity call was “inactive”.
With `C[C@H]1CCCCO[C@H](CN(C)Cc2ccc3c(c2)OCO3)[C@@H](C)CN([C@@H](C)CO)C(=O)c2cc(NC(=O)Nc3ccc4c(c3)OCO4)ccc2O1` the entry was “inactive”.
For the molecule `C[C@H](CO)N1C[C@H](C)[C@@H](CN(C)C(=O)Nc2ccc(C(F)(F)F)cc2)OCCCC[C@H](C)Oc2ccc(NS(=O)(=O)c3ccccc3)cc2C1=O`, the cytotoxicity call is “inactive”.
The value for `C[C@@H]1CN([C@@H](C)CO)C(=O)c2cc(NS(=O)(=O)c3cn(C)cn3)ccc2O[C@@H](C)CCCCO[C@@H]1CN(C)S(=O)(=O)c1cn(C)cn1` was “inactive”; that for `C[C@H](CO)N1C[C@H](C)[C@H](CN(C)Cc2ccc(Oc3ccccc3)cc2)Oc2c(NC(=O)Nc3ccc(F)cc3)cccc2C1=O` was “inactive”.
With `O=C(O)c1ccc(-n2nc(-c3ccccc3O)nc2-c2ccccc2O)cc1` the entry was “active”; with `C[C@@H]1CN([C@@H](C)CO)C(=O)c2cc(NC(=O)CCCN(C)C)ccc2O[C@@H]1CN(C)Cc1ccncc1`, “inactive”; with `C[C@@H]1CN([C@H](C)CO)S(=O)(=O)c2ccc(C#Cc3ccncc3)cc2O[C@H]1CN(C)C(=O)C1CCC1`, “active”.
With `C[C@H](CO)N1C[C@H](C)[C@H](CN(C)C(=O)Nc2cccc3ccccc23)Oc2ccc(NC(=O)Cn3cnnn3)cc2CC1=O` the entry was “inactive”; with `C[C@@H]1CN([C@H](C)CO)C(=O)c2cccc(NC(=O)C3CC3)c2O[C@@H]1CN(C)S(=O)(=O)c1cccs1`, “inactive”; with `C[C@@H]1CN([C@H](C)CO)C(=O)Cc2cc(NC(=O)Cn3cnnn3)ccc2O[C@H]1CN(C)Cc1ccc(Cl)c(Cl)c1`, “inactive”.
Turning to `COC(=O)c1c(CC[C@@H](CO)NC(=O)NCCn2cc(C3(O)CCCC3)nn2)oc(C(C)=O)c1C(=O)OC`, the cytotoxicity call is “inactive”.
Consider `C[C@@H]1CCCCO[C@H](CN(C)C(=O)Nc2ccc(F)cc2)[C@@H](C)CN([C@H](C)CO)C(=O)c2cc(NC(=O)C3CCCCC3)ccc2O1`, for which the cytotoxicity call was “inactive”.
With `C[C@H](CO)N1C[C@H](C)[C@@H](CN(C)S(=O)(=O)c2ccc(F)cc2)OCCCC[C@H](C)Oc2ccc(NS(=O)(=O)c3ccc(Cl)cc3)cc2C1=O` the entry was “inactive”.
The value for `C[C@H](CO)N1C[C@H](C)[C@H](CN(C)Cc2ccc(Oc3ccccc3)cc2)Oc2ccc(NC(=O)C3CC3)cc2CC1=O` was “inactive”.
The value for `C[C@H](O)C#Cc1ccc2c(c1)O[C@H](CN(C)C(=O)CN(C)C)[C@@H](C)CN([C@@H](C)CO)S2(=O)=O` was “inactive”; that for `COc1nc(N)nc2c1ncn2[C@@H]1O[C@H](CO[P@@](=O)(N[C@@H](C)C(=O)OCC(C)(C)C)Oc2cccc3ccccc23)[C@@H](O)[C@@]1(C)O` was “active”.
In the case of `Cc1noc(C)c1NC(=O)Nc1ccc2c(c1)C(=O)N([C@@H](C)CO)C[C@@H](C)[C@H](CN(C)C(=O)Nc1cccc3ccccc13)O2`, the cytotoxicity call was “inactive”.
In the case of `Cn1cnc(S(=O)(=O)N[C@@H]2CC[C@H](CC(=O)Nc3ccccc3)O[C@H]2CO)c1`, the cytotoxicity call is “inactive”.
Turning to `O=C(N/N=C/[C@H](O)[C@@H](O)[C@H](O)CO)c1ccccc1O`, the cytotoxicity call was “inactive”.
As for `C[C@@H]1CCCCO[C@@H](CN(C)C(=O)CCC(F)(F)F)[C@@H](C)CN([C@@H](C)CO)C(=O)c2cc(NS(=O)(=O)c3ccc(Cl)cc3)ccc2O1`, the cytotoxicity call is “inactive”.
The value for `C[C@@H]1CN([C@H](C)CO)C(=O)c2cc(NS(C)(=O)=O)ccc2O[C@@H](C)CCCCO[C@H]1CN(C)C(=O)Nc1ccc(C(F)(F)F)cc1` was “inactive”; that for `COc1ccc(cc1)CN1CC[C@]2(CC1)CN([C@@H](CO)c1[nH]c3cc(ccc3c12)OC)C(=O)Nc1ccc(cc1)F` was “active”.
With `C[C@H]1CN([C@@H](C)CO)C(=O)Cc2cc(NC(=O)Cn3cnnn3)ccc2O[C@H]1CN(C)Cc1ccc(Oc2ccccc2)cc1` the entry was “inactive”.
The value for `C[C@@H]1CCCCO[C@H](CN(C)S(=O)(=O)c2ccc(Cl)cc2)[C@@H](C)CN([C@@H](C)CO)C(=O)c2cc(NC(=O)c3ccncc3)ccc2O1` was “active”; that for `C[C@H](CO)N1C[C@H](C)[C@H](CN(C)C(=O)NC2CCCCC2)Oc2c(NC(=O)Nc3ccc(C(F)(F)F)cc3)cccc2C1=O` was “active”; that for `C[C@@H]1CN([C@@H](C)CO)C(=O)Cc2cc(NS(=O)(=O)c3ccc(F)cc3)ccc2O[C@H]1CN(C)Cc1ccc(Oc2ccccc2)cc1` was “inactive”.
As for `Cc1noc(C)c1S(=O)(=O)N(C)C[C@H]1Oc2ccc(NC(=O)NC3CCCCC3)cc2CC(=O)N([C@H](C)CO)C[C@H]1C`, the cytotoxicity call was “inactive”.
The value for `Cc1ccc(S(=O)(=O)N(C)C[C@@H]2OCCCC[C@@H](C)Oc3ccc(NS(=O)(=O)c4ccc(Cl)cc4)cc3C(=O)N([C@H](C)CO)C[C@@H]2C)cc1` was “inactive”; that for `Cc1ccc(S(=O)(=O)N(C)C[C@@H]2Oc3cc(Br)ccc3S(=O)(=O)N([C@@H](C)CO)C[C@H]2C)cc1` was “inactive”; that for `COc1ccc(NC(=O)Nc2ccc3c(c2)C(=O)N([C@H](C)CO)C[C@@H](C)[C@H](CN(C)Cc2ccc(Cl)c(Cl)c2)O3)cc1` was “inactive”.
The value for `NCCCCCCNC(=O)[C@H]1C[C@H]2C(=O)N[C@@H](CCCCN)C(=O)N2[C@H]1c1ccc(O)cc1` was “inactive”; that for `CCCOC(=S)N[C@H]1OC[C@@H](O)[C@@H](O)[C@@H]1O` was “inactive”.
With `C[C@@H]1CCCCO[C@@H](CN(C)CC2CCCCC2)[C@@H](C)CN([C@@H](C)CO)C(=O)c2cc(N(C)C)ccc2O1` the entry was “inactive”.
Turning to `C[C@@H]1CN([C@@H](C)CO)S(=O)(=O)c2ccc(C#CC(C)(C)O)cc2O[C@H]1CN(C)Cc1ccncc1`, the cytotoxicity call is “inactive”.
With `COc1ccc(S(=O)(=O)Nc2ccc3c(c2)C(=O)N([C@@H](C)CO)C[C@H](C)[C@@H](CN(C)S(=O)(=O)c2ccc(Cl)cc2)OCCCC[C@@H](C)O3)cc1` the entry was “inactive”; with `O=C(C[C@H]1C[C@@H]2c3cc(NC(=O)NC4CCCC4)ccc3O[C@@H]2[C@H](CO)O1)NCc1ccc(Oc2ccccc2)cc1`, “active”; with `C=CCOC(=O)[C@H]1[C@@H]2C(=O)O[C@@H](c3ccccc3)[C@@H](c3ccccc3)N2[C@@H](c2ccc(OCCOC(=O)[C@H]3C[C@H]4C(=O)N[C@@H](CC(C)C)C(=O)N4[C@H]3c3ccc(O)cc3)cc2)[C@]12C(=O)Nc1ccc(I)cc12`, “inactive”.
The value for `CC(C)NC(=O)N(C)C[C@H]1Oc2ccc(NS(=O)(=O)c3ccc(Cl)cc3)cc2CC(=O)N([C@H](C)CO)C[C@H]1C` was “inactive”; that for `COc1cccc(C#Cc2cnc3c(c2)C(=O)N([C@@H](C)CO)C[C@@H](C)[C@H](CN(C)C(=O)C2CCC2)O3)c1` was “inactive”.
With `COc1ccc(S(=O)(=O)Nc2cccc3c2O[C@H](CN(C)Cc2ccc(Oc4ccccc4)cc2)[C@@H](C)CN([C@@H](C)CO)C3=O)cc1` the entry was “inactive”; with `CC(=O)Oc1ccc(O)cc1`, “active”; with `COc1ccc([C@H]([C@H](Cc2ccccc2)OC(C)=O)N(C[C@H](/C=C/c2ccccc2)CC(=O)N(C)C)[C@@H](Cc2ccccc2)C(OC)OC)cc1`, “active”.
For `C[C@@H]1CCCCO[C@H](CN(C)Cc2ccc3c(c2)OCO3)[C@@H](C)CN([C@H](C)CO)C(=O)c2cc(NC(=O)Nc3ccc(C(F)(F)F)cc3)ccc2O1`, the cytotoxicity call is “active”.
The value for `C[C@@H]1CN([C@H](C)CO)C(=O)c2cc(NC(=O)Cc3ccccc3)ccc2O[C@@H]1CN(C)Cc1ccc(C(=O)Nc2ccccc2N)cc1` was “inactive”; that for `COC(=O)[C@H](Cc1ccccc1)N1CC2=C[C@H](C3CC3)n3c(=O)n(C)c(=O)n3[C@@H]2[C@H]1[C@H](O)Cc1ccccc1` was “inactive”.
The value for `NCCCC[C@H](NC(=O)[C@@H]1CCCN1C(=O)[C@@H]1CSSC[C@H](N)C(=O)N[C@@H](Cc2ccccc2)C(=O)N[C@@H](Cc2ccccc2)C(=O)NC(CCC(N)=O)C(=O)N[C@@H](CC(N)=O)C(=O)N1)C(=O)NCC(N)=O` (stereo not given in full) was “inactive”; that for `Cc1nc(-c2ccncc2)sc1CN` was “inactive”; that for `Cc1cccc(S(=O)(=O)N2C[C@H](O)COC[C@@H]3O[C@@H](CC(=O)NCCCN4CCOCC4)CC[C@H]32)c1` was “inactive”.
